The record followed here is the supplement of paper PMC6555819.

This assay has as its system RARa homodimer (NR concentration 270 nM). Description: PBM binding z-score (relative to random genomic background probes); higher = stronger binding; sequences stand for … in GC…GCGATTGACAGCGTAGAATGAAGG
In short, it runs like this: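 Each nuclear receptor dimer, without ligand, was incubated for 1 h on custom Agilent 4×180K protein-binding microarrays. Binding was detected with antibodies against each partner (one per run), and scanned fluorescence was regression-normalized. The binding z-scores are referenced to random human genomic background probes.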
In turn, CGAACTAGGTGACCAGGACAGTGAAGAGGTTGGA had a PBM binding z-score of -0.394.

For the sequence CGAACTAGGTCATAGGACAGTGAAAGGCGACGTA, the PBM binding z-score came out at 0.173.

As to CGAGCTAGGTCAAAGGACAGTGAAAGGCGACGTA, the PBM binding z-score was -0.312.

Sequence ATATGTAGGTGAGGGTCATTCAGAAAGTAGGGAA came in with a PBM binding z-score of 2.

As for ATAGGTAGGTTAGGGTCATTCAGAAAGTAGGGAA, the PBM binding z-score turned out to be 3.2.

In the case of AGATGTAGGTTAGGGTCATTCAGAAAGTAGGGAA, the PBM binding z-score came out at 3.23.

Regarding AAATGTAGGTTAGGGTCATTCAGAAAGTAGGGAA, the PBM binding z-score came to 1.99.

In the case of CGAACTAGGTCAAAGGAAAGTGAAAGGCGACGTA, the PBM binding z-score worked out at 0.526.

The sequence CGAACTAGGTCACCAGGACATTGAAGAGGTTGGA came in with a PBM binding z-score of 0.511.

On to CGAACTAGGTCAAAGGACAGTCAAAGGCGACGTA, for which the PBM binding z-score worked out at 0.35.

CGAAATAGGTCAAAGGACAGTGAAAGGCGACGTA displayed a PBM binding z-score of 0.491.

For the sequence ATATGAAGGTTAGGGTCATTCAGAAAGTAGGGAA, the PBM binding z-score was found to be 2.29.

ATATGTGGGTTAGGGTCATTCAGAAAGTAGGGAA came in with a PBM binding z-score of 3.33.

Turning to CGAACTAGGTCAAAGGACAGTAAAAGGCGACGTA, the PBM binding z-score amounted to 0.769.

ATATGTAGGTTAGGGGCATTCAGAAAGTAGGGAA: the PBM binding z-score is 1.74.

CGAACTAGGTCACCAGGCCAGTGAAGAGGTTGGA: the PBM binding z-score was -0.334.

On to CGAACTAGGTCACCAAGACAGTGAAGAGGTTGGA, for which the PBM binding z-score came out at 0.703.
